Holding throughout (assay): DAPPL (digital affinity profiling via proximity ligation, sequencing); 10 mM Tris-HCl pH 7.5, 50 mM NaCl, 1 mM DTT, 4% glycerol, room temperature, 30 min; GST-TFs on glutathione beads, 16-mer random dsDNA library, 0.1% formaldehyde crosslink after washing; high values mean tight binding
The target in one assay is T1, FEV (Homo sapiens, UniProt Q99581 1-238).
T1 sequence: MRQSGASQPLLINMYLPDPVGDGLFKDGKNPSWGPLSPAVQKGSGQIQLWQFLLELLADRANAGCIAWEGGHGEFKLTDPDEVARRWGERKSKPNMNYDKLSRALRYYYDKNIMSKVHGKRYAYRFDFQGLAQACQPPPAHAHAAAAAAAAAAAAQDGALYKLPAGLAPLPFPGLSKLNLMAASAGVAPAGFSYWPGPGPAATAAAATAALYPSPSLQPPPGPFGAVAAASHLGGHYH
The note with it: protein: recombinant; tags: N-terminal GST; dsDNA, one strand shown. In short, it runs like this: (§1)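 Yeast served to express human transcription factors as GST fusions, which were then captured on glutathione beads and labelled with DNA barcodes. Pooled with a tag-only sample, they were incubated with 200 nmole of a 16-mer random double-stranded DNA library for 30 min at room temperature in Tris/NaCl/DTT/glycerol buffer, washed, crosslinked with 0.1% formaldehyde, ligated by proximity, amplified by PCR and sequenced. Dividing each hexamer's read frequency for a factor by its frequency for the tag-only sample gives the binding signal.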

A further assay has as its target ETV5 (Homo sapiens, UniProt P41161 1-510). The following applies: protein: recombinant; tags: N-terminal GST; dsDNA, one strand shown. In short, it runs like this:
as §1

For the next assay, the target named is HSF1 (Homo sapiens, UniProt Q00613 1-529). The note with it: protein: recombinant; tags: N-terminal GST; chain copies: 3; dsDNA, one strand shown. In short, it runs like this:
as §1

In a further assay the target is T2, SPIC (Homo sapiens, UniProt Q8N5J4 1-248).
T2 sequence: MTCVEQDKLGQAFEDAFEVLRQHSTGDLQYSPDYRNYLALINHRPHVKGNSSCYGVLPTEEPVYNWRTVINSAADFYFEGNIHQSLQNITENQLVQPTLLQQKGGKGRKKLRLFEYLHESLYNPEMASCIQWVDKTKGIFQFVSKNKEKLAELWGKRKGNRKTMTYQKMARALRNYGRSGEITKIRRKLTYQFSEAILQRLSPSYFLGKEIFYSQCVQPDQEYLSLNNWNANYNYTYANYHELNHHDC
The following applies: protein: recombinant; tags: N-terminal GST; dsDNA, one strand shown. A digest of the protocol:
as §1

A further assay concerns the target ELF4 (Homo sapiens, UniProt Q99607 1-663). The following applies: protein: recombinant; tags: N-terminal GST; dsDNA, one strand shown. A digest of the protocol: as §1
In another assay the target is T3, ELK4 (Homo sapiens, UniProt P28324-2 1-405).
T3 sequence: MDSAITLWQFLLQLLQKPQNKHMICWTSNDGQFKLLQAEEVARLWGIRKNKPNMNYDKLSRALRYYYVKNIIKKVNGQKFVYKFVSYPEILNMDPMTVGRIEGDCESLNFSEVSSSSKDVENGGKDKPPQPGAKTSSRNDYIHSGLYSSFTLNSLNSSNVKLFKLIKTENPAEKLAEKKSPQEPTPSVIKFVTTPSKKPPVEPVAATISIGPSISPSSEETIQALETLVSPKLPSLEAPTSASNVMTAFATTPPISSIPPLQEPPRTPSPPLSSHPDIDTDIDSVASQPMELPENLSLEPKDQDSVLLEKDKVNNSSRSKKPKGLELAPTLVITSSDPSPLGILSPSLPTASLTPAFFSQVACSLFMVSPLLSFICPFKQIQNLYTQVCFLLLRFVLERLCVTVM
The following applies: protein: recombinant; tags: N-terminal GST; dsDNA, one strand shown. A digest of the protocol: as §1

The target of a further assay is T4, ETV2 (Homo sapiens, UniProt O00321 1-342).
T4 sequence: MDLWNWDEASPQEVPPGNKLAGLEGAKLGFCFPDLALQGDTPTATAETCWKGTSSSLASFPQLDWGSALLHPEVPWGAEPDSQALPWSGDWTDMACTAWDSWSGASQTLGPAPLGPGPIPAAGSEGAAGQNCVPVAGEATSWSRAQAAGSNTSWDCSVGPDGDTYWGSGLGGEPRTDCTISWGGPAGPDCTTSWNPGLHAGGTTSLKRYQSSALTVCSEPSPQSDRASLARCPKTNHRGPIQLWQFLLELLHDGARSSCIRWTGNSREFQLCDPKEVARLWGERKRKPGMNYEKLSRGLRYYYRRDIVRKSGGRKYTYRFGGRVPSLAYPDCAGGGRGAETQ
The note with it: protein: recombinant; tags: N-terminal GST; dsDNA, one strand shown. A digest of the protocol:
as §1

A further assay deals with T5, ELF3 (Homo sapiens, UniProt P78545 1-371).
T5 sequence: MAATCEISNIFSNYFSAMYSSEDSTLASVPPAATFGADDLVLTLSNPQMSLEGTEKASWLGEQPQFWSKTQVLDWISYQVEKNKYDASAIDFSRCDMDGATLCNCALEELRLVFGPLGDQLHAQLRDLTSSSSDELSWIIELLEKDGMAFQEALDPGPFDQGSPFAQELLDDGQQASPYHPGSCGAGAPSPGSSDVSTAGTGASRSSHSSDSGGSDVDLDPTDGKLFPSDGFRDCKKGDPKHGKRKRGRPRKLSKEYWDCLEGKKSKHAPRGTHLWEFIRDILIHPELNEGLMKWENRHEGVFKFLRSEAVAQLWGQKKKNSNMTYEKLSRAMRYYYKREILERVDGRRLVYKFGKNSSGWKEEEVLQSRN
The following applies: protein: recombinant; tags: N-terminal GST; dsDNA, one strand shown. A digest of the protocol: as §1

For the next assay, the target named is CRX (Homo sapiens, UniProt O43186 1-299). The following applies: protein: recombinant; tags: N-terminal GST; dsDNA, one strand shown. In short, it runs like this: as §1
The next assay addresses ETV1 (Homo sapiens, UniProt P50549 1-477). The note with it: protein: recombinant; tags: N-terminal GST; dsDNA, one strand shown. In short, it runs like this:
as §1

The target in a further assay is T6, ERF (Homo sapiens, UniProt P50548 1-548).
T6 sequence: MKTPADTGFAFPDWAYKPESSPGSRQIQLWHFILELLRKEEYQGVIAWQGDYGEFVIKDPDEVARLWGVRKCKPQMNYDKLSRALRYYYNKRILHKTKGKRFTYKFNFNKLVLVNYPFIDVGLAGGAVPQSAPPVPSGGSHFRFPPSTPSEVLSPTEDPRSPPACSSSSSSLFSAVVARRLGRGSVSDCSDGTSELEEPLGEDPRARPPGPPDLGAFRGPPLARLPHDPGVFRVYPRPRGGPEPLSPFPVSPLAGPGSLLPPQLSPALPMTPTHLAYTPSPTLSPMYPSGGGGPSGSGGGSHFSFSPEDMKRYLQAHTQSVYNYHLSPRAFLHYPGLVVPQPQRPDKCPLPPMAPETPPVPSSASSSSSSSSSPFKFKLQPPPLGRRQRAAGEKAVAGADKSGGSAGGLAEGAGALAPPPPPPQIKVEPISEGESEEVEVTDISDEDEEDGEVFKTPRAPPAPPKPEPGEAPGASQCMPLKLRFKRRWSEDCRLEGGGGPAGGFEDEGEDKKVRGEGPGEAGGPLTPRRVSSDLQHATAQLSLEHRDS
The following applies: protein: recombinant; tags: N-terminal GST; dsDNA, one strand shown. In short, it runs like this: as §1

A further assay addresses T7, ETV3L (Homo sapiens, UniProt Q6ZN32 1-361).
T7 sequence: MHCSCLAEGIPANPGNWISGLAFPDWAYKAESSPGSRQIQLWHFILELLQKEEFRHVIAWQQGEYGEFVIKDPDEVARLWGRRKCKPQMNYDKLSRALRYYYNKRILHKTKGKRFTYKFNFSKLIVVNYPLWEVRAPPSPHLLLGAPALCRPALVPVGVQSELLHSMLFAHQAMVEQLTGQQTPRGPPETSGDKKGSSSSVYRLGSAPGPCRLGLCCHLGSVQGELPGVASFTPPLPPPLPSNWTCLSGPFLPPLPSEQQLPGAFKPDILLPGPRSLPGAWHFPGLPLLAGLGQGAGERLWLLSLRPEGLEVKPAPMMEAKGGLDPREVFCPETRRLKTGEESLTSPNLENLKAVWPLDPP
The note with it: protein: recombinant; tags: N-terminal GST; dsDNA, one strand shown. A digest of the protocol:
as §1

Another assay deals with T8, ETS2 (Homo sapiens, UniProt P15036 1-469).
T8 sequence: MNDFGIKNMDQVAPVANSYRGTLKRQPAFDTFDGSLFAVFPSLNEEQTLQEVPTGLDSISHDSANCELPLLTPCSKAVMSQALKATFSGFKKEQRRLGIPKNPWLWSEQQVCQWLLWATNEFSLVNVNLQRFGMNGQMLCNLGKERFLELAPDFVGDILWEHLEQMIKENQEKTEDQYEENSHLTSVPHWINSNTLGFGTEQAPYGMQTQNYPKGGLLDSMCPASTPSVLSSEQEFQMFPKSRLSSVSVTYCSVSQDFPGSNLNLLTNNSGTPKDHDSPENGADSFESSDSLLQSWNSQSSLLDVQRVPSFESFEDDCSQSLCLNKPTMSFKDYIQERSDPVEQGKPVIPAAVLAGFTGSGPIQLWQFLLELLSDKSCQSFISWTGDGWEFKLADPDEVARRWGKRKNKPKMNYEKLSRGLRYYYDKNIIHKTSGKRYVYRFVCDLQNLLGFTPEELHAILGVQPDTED
The following applies: protein: recombinant; tags: N-terminal GST; dsDNA, one strand shown. A digest of the protocol:
as §1

The target of a further assay is T9, SPDEF (Homo sapiens, UniProt O95238 1-335).
T9 sequence: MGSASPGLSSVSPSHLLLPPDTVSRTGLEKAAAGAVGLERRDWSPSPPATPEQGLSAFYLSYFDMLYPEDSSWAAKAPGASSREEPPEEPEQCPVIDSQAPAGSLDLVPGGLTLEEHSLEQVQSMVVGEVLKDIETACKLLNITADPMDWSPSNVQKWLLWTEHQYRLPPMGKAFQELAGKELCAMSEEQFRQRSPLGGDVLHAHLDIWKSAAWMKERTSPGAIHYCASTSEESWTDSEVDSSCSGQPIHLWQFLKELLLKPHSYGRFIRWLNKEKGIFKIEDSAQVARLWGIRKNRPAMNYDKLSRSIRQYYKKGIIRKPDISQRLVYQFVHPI
The note with it: protein: recombinant; tags: N-terminal GST; dsDNA, one strand shown. In short, it runs like this:
as §1

The next assay has as its target T10, ETV7 (Homo sapiens, UniProt Q9Y603 1-341).
T10 sequence: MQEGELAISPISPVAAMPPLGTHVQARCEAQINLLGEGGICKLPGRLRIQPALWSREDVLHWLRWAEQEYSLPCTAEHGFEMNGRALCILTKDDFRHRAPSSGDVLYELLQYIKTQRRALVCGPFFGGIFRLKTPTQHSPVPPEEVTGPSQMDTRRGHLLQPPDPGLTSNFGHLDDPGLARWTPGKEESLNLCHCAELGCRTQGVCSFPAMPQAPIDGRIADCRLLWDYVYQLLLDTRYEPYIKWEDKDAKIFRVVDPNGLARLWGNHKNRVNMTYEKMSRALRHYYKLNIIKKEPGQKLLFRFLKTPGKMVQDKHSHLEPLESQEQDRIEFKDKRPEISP
The note with it: protein: recombinant; tags: N-terminal GST; dsDNA, one strand shown. In short, it runs like this: as §1

The target in another assay is T11, ELF5 (Homo sapiens, UniProt Q9UKW6-2 1-255).
T11 sequence: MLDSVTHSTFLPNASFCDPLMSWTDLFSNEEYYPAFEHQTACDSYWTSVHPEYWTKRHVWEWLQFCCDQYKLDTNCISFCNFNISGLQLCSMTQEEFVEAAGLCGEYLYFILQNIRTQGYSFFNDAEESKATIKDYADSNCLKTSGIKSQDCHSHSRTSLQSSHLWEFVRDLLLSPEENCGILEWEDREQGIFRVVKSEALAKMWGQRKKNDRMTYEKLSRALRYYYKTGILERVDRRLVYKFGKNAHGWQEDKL
The following applies: protein: recombinant; tags: N-terminal GST; dsDNA, one strand shown. In short, it runs like this:
as §1

Another assay has as its target T12, ETV3 (Homo sapiens, UniProt P41162-2 1-143).
T12 sequence: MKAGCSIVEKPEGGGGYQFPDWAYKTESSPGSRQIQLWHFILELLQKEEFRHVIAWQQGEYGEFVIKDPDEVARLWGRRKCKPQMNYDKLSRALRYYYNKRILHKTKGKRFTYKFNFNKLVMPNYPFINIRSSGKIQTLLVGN
The note with it: protein: recombinant; tags: N-terminal GST; dsDNA, one strand shown. A digest of the protocol: as §1

The target of the next assay is ETV6 (Homo sapiens, UniProt P41212 1-452). The note with it: protein: recombinant; tags: N-terminal GST; dsDNA, one strand shown. A digest of the protocol:
as §1

In paper PMC7862700, “An all-to-all approach to the identification of sequence-specific readers for epigenetic DNA modifications on cytosine” one finds binding signal data, which are given here for one sequence.

CRX, sequence (O43186 whole entry): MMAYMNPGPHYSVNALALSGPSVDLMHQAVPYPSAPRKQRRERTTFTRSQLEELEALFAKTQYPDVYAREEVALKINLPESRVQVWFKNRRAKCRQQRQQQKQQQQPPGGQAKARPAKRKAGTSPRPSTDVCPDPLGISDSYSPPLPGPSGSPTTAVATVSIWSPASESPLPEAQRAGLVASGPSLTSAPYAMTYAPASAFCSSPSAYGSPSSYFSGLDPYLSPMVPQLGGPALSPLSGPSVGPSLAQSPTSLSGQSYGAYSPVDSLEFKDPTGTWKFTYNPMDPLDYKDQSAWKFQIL
ETV1, sequence (P50549 whole entry): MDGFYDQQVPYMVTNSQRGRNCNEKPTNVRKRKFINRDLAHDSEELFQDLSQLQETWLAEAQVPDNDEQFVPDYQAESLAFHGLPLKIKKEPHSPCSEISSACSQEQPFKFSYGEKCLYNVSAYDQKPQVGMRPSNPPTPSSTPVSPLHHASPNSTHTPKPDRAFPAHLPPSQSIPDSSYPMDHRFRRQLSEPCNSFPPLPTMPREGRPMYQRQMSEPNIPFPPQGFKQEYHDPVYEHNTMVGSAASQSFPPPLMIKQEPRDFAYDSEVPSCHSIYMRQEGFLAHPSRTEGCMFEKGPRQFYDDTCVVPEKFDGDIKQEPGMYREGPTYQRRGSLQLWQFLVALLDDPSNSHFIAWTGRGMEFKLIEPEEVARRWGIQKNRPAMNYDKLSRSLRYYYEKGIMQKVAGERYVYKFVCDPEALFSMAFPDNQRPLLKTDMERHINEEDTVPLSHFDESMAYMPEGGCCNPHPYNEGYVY
HSF1, sequence (Q00613 whole entry): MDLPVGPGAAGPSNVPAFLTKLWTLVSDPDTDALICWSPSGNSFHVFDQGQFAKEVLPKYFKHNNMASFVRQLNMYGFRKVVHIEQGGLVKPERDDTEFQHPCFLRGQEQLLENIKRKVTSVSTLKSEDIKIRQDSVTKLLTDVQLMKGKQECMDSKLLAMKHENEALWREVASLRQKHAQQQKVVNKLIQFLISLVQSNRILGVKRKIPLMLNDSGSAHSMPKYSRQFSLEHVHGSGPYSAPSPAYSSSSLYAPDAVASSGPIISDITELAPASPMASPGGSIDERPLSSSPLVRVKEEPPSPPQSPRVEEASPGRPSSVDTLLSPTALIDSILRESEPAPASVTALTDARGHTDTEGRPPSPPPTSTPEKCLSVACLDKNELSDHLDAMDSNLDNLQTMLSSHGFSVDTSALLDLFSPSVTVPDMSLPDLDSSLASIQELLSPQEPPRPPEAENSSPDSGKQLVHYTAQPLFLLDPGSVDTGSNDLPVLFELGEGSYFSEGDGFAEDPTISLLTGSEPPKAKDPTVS
ETV5, sequence (P41161 whole entry): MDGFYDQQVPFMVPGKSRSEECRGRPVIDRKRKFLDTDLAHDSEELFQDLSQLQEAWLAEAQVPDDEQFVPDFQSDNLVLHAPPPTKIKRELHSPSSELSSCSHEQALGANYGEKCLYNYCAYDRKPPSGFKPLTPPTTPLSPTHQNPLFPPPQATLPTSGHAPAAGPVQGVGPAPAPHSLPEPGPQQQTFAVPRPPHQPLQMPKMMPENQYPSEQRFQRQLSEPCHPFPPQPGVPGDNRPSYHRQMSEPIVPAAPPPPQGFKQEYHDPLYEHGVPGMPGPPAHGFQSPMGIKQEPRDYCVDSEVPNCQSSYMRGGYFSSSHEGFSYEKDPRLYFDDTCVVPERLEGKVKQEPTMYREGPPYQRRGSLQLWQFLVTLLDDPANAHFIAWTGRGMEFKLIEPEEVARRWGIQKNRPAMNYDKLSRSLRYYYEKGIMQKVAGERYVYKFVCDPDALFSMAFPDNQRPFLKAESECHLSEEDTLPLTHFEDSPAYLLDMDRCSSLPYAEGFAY
ELF4, sequence (Q99607 whole entry): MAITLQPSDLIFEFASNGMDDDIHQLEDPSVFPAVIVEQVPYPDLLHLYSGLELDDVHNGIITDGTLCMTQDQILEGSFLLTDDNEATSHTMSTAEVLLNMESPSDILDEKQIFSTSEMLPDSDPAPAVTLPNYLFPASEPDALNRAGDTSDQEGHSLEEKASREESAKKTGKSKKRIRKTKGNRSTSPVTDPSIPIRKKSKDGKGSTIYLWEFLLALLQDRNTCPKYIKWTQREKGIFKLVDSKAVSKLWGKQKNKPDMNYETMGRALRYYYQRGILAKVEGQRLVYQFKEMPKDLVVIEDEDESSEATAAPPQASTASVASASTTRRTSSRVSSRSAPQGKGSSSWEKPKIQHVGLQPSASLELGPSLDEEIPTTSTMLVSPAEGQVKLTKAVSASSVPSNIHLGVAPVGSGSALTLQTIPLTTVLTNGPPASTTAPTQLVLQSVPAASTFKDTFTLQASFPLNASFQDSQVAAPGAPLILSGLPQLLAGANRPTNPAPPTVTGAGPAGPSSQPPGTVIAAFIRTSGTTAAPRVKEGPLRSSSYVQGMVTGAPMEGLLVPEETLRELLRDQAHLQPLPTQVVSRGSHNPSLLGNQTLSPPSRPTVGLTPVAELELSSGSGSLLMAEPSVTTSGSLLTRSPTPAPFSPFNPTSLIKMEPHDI
ETV6, sequence (P41212 whole entry): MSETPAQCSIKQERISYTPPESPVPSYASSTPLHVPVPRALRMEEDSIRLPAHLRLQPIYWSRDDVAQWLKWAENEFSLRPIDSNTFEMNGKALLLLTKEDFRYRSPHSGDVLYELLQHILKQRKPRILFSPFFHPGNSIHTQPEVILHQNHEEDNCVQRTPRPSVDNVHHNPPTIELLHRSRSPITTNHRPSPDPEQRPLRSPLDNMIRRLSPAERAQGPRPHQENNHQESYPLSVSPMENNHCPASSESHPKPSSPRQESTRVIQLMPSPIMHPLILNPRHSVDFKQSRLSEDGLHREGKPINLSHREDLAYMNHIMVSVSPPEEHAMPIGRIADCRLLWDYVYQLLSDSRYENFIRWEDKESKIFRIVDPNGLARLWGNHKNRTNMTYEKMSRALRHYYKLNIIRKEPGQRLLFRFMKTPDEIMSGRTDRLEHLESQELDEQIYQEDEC

For the sequence CCCGAA, the binding signal with FEV is 1.37 fold enrichment (6-mer frequency, TF over GST control); with ETV5, 1.36 fold enrichment (6-mer frequency, TF over GST control); with HSF1 it was 2.56 fold enrichment (6-mer frequency, TF over GST control); with SPIC it was 1.45 fold enrichment (6-mer frequency, TF over GST control); in the assay with ELF4, 1.37 fold enrichment (6-mer frequency, TF over GST control); in the assay with ELK4 it was 1.34 fold enrichment (6-mer frequency, TF over GST control). Besides, the binding signal was 1.29 fold enrichment (6-mer frequency, TF over GST control) with ETV2; 1.47 fold enrichment (6-mer frequency, TF over GST control) with ELF3; 1.61 fold enrichment (6-mer frequency, TF over GST control) in the assay with CRX; 1.29 fold enrichment (6-mer frequency, TF over GST control) with ETV1; 1.48 fold enrichment (6-mer frequency, TF over GST control) with ERF; 1.35 fold enrichment (6-mer frequency, TF over GST control) with ETV3L. In addition, the binding signal with ETS2 is 1.37 fold enrichment (6-mer frequency, TF over GST control); with SPDEF, 1.31 fold enrichment (6-mer frequency, TF over GST control); with ETV7, 1.26 fold enrichment (6-mer frequency, TF over GST control); with ELF5, 1.32 fold enrichment (6-mer frequency, TF over GST control); with ETV3, 1.33 fold enrichment (6-mer frequency, TF over GST control); with ETV6, 1.36 fold enrichment (6-mer frequency, TF over GST control).
